Results: PubChem BioAssay (NCATS)
Results filed as inconclusive are left out. Active and inactive are the calls of the source. The call rests on the fitted dose curve; in most records, active means well fitted curve in the direction sought with a large enough effect; inconclusive means small, poorly fitted or top-dose-only effect, or another doubt; inactive means no such curve, though single readings can be large; an effect the other way counts as inactive or inconclusive.

Assays:
[1] = system: Zika virus NS2B-NS3 protease; test: Primary screen GU AMC qHTS for Zika virus inhibitors (AID 1347154); further: nearly all actives have a fitted effect of over 70% in size
Outline: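 Unlinked Zika NS2B hydrophilic domain–NS3 protease complex at 25 nM in 10 mM Tris-HCl pH 8.0, 0.01% Tween 20, with an AMC peptide substrate. Fluorescence change (340/450 nm) over 15 min at room temperature, normalized to controls, fitted to 4-parameter Hill.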

[2] = biological target: Lysine-specific demethylase 5B (Homo sapiens) (UniProt Q9UGL1); test: Optimization screen for KDM5B Histone Demethylases FDH coupled qHTS against the LOPAC library (AID 1347166)
Outline: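 KDM5BDeltaAP (200nM final) in 50mM HEPES pH 7.5, 0.01% Tween-20 was preincubated with compound for 10 min at room temperature. A substrate mix of 12.5uM H3K4Me3, 25uM a-ketoglutarate, ascorbate, Fe2+, NAD+ and formaldehyde dehydrogenase was then added. NADH fluorescence (340/450 nm) was read initially and after 30 min.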

[3] = qHTS to identify inhibitors of the type 1 interferon - major histocompatibility complex class I in skeletal muscle: primary screen against the NCATS LOPAC collection (AID 1347405);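 further: human myoblasts with HiBiT tag on endogenous HLA-B stimulated by IFN-beta; lytic HiBiT luminescence reporting HLA-B protein level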
Outline: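 First, engineered myoblasts carrying HLA-B-HiBiT were seeded in medium lacking dexamethasone with 4 ng/ml IFN-beta. After 1 hr, compounds were pinned in (top 46 uM final, 7 points). After 24 hrs at 37 C, luminescence was measured following 10 min lysis.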

[4] = qHTS to identify inhibitors of the type 1 interferon - major histocompatibility complex class I in skeletal muscle: primary screen against the NCATS Pharmaceutical Collection (AID 1347407);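 further: luminescence of HiBiT knocked into endogenous HLA-B as interferon-induced MHC class I level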
Outline: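 Compounds […] were added to CRISPR-engineered HLA-B-HiBiT C25cl48 human myoblasts with 4.0 ng/ml IFN-beta. After 24 hrs at 37 C, cells were lysed and HiBiT luminescence measured.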

[5] = qHTS for inhibitors of adenylyl cyclases using a fission yeast platform: a pilot screen against the NCATS LOPAC library (AID 1347410)
Outline: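 GFP from fbp1-GFP reporter, read by Acumen laser cytometry, indicates AC inhibition in fission yeast expressing AC9, GNAS and PDE4D2. Cells grown 18 h in the dark at 30C with compounds, final up to 57 uM.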

[6] = biological target: Protein phosphatase 1D (Homo sapiens) (UniProt O15297); test: RapidFire Mass Spectrometry qHTS Assay for Modulators of WT P53-Induced Phosphatase 1 (WIP1) (AID 1347424); further: series mostly up to about 63 µM
Outline: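 RapidFire MS readout of dephosphorylated VEPPL-S-QETFS product, with 1 uM isotope-labelled peptide standard. Reaction: 10 nM WIP1, 2 uM phosphopeptide substrate, 5 min, room temperature, after 1 h compound preincubation; stopped with 0.5% formic acid.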

[7] = biological target: Protein phosphatase 1D (Homo sapiens) (UniProt O15297); test: Rhodamine-PBP qHTS Assay for Modulators of WT P53-Induced Phosphatase 1 (WIP1) (AID 1347425)
Outline: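 5 nM WIP1 + 10 uM Rh-PBP, 50 mM Tris pH 7.5, 30 mM MgCl2, 1 mM TCEP, 0.1 mM EGTA, BSA; cpds pinned, 1 hr RT; + 10 uM phosphopeptide; fluorescence 1-min reads x 11 min; delta = f1 - f0.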

[8] = Validation qHTS assay for inhibitors of Activation Induced Cytidine Deaminase (AID): UDG Counterscreen signal (AID 1347427)
Outline: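 Fluorescence at 560 nm excitation, 665 nm emission reports UDG signal after 250 mM NaOH (2x) addition and 30 min. Enzymes (AID 1 uM, UDG 2 U/mL, at 4/3x) preincubated 10 min with compound, then 4 h with 4x 250 nM DJC20/DJC23 substrate at room temperature.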

[9] = biological target: Single-stranded DNA cytosine deaminase (Homo sapiens) (UniProt Q9GZX7); test: Validation qHTS assay for inhibitors of Activation Induced Cytidine Deaminase (AID): AID signal (AID 1347429)
Outline: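 Steps: dispense AID with UDG; pin-transfer compound up to 114 uM final; add DJC20/DJC23 substrate and hold 4 hr at room temperature; add NaOH, hold 30 min; read FRET signal (540/590 nm).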

[10] = Primary qHTS for inhibitors of La Crosse Virus (LACV) - induced cell death in SH-SY5Y cells (AID 1508616);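 further: top concentration of the series differs between compounds; higher means more rescue of cells from virus-induced death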
Outline: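 SH-SY5Y, 6000 cells/well; cpd via pin tool in DMSO; LACV 0.01 MOI; 6 d 37C 5% CO2; ATPLite, 5 min RT; luminescence normalized to ±virus DMSO controls.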

Measured: Potency

Chain of Lysine-specific demethylase 5B (Homo sapiens) (Q9UGL1 whole entry, looked up): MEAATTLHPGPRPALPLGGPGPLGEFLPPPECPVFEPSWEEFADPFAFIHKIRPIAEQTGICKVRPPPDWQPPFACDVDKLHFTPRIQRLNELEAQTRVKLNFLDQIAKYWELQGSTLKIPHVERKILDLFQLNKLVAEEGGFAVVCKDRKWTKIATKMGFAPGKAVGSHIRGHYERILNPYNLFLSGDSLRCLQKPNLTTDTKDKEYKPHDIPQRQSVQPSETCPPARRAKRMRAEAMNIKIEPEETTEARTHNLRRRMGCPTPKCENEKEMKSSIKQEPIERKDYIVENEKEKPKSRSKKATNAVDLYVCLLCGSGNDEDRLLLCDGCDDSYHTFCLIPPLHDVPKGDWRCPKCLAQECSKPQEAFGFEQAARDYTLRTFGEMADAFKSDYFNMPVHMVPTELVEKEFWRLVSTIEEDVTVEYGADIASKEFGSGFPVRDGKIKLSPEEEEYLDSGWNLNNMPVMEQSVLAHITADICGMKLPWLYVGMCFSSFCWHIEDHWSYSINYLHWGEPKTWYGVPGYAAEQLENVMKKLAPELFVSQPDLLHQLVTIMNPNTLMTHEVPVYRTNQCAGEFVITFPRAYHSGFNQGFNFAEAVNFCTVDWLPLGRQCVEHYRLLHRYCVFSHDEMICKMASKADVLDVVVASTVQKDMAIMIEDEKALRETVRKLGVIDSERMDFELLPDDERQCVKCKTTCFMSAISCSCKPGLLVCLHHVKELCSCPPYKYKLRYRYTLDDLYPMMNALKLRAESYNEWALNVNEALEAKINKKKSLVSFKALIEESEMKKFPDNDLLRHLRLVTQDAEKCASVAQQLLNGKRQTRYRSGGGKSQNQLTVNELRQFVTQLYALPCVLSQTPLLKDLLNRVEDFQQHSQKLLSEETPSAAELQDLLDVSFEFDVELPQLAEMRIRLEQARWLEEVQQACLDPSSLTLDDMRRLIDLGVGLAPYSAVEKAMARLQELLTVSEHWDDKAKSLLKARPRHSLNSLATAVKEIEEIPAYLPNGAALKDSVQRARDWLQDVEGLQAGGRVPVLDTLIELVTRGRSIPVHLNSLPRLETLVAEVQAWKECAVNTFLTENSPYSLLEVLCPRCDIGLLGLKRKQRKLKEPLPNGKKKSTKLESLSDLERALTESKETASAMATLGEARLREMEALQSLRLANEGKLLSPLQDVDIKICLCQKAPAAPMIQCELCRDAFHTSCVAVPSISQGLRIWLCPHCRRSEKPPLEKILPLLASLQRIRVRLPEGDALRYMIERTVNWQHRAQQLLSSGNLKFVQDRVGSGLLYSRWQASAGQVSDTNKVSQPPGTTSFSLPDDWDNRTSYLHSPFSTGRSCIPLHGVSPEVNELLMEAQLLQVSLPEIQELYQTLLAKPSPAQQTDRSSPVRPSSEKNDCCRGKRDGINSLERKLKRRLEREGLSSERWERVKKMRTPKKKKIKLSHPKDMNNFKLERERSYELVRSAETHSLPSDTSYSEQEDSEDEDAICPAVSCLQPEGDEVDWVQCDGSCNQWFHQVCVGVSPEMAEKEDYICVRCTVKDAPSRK
Chain of Single-stranded DNA cytosine deaminase (Homo sapiens) (Q9GZX7 whole entry, looked up): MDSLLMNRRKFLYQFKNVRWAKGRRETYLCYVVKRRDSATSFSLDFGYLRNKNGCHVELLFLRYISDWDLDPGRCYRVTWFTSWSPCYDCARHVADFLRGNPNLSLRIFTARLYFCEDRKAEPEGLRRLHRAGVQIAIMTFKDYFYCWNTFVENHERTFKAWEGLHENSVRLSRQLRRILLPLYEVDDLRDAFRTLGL
Chain of Protein phosphatase 1D (Homo sapiens) (O15297 whole entry, looked up): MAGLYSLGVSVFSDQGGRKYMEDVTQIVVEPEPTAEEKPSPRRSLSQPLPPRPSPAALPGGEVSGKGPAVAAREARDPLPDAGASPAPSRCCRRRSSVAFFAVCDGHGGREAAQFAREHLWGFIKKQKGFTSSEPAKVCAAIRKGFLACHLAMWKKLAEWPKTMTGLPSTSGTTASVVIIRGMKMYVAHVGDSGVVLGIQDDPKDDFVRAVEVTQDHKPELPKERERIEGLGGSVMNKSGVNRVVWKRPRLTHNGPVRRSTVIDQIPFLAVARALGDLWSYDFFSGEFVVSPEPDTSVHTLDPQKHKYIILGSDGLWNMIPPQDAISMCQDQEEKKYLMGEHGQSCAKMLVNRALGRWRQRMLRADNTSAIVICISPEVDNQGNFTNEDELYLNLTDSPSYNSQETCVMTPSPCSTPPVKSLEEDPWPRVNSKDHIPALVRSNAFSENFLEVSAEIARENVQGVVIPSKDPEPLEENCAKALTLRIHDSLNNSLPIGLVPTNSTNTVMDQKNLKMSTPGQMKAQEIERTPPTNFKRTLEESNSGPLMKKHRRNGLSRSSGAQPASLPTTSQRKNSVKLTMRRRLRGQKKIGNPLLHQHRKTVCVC

O=C(O)CP(=O)(O)O
inactive: all assays above

CNCCC(Oc1ccccc1OC)c1ccccc1 (stereo not given)
inactive: all assays above

NC1=NCC2c3ccccc3Cc3ccccc3N12 (stereo not given)
inactive: all assays above

Nc1c2c(nc3ccccc13)CCCC2O (stereo not given)
inactive: all assays above

CC(C)(C)NCC(O)c1cc(O)cc(O)c1 (stereo not given)
inactive: all assays above

CC(=O)OCC1=C(C(=O)O)N2C(=O)[C@@H](NC(=O)Cc3cccs3)[C@H]2SC1
inactive: all assays above

CN1C(=O)CC[C@H]1c1cccnc1
inactive: all assays above

CC[N+](C)(C)c1cccc(O)c1
inactive: all assays above

CCC(=O)c1ccc2c(c1)N(CCCN(C)C)c1ccccc1S2
inactive: all assays above

COc1cc(Cc2cnc(N)nc2N)cc(OC)c1OC
inactive: all assays above

CCN(Cc1ccncc1)C(=O)C(CO)c1ccccc1 (stereo not given)
inactive: all assays above

CC(=O)Oc1cc(C(C)C)c(OCCN(C)C)cc1C
inactive: all assays above

CCN(CC)CCNC(=O)c1ccc(NC(C)=O)cc1
inactive: all assays above

CN(C)CC/C=C1\c2ccccc2COc2ccccc21
inactive: all assays above

CCCNC(C)C(=O)Nc1ccccc1C (stereo not given)
inactive: all assays above

OCCN1CCN(CCCN2c3ccccc3C=Cc3ccccc32)CC1
inactive: all assays above

CN1C[C@H](C(=O)N[C@]2(C)O[C@@]3(O)[C@@H]4CCCN4C(=O)[C@H](Cc4ccccc4)N3C2=O)C[C@@H]2c3cccc4[nH]cc(c34)C[C@H]21
inactive: all assays above

CCn1ccnc1CC1COc2ccccc2O1 (stereo not given)
inactive: all assays above

CN(C)C(=O)Oc1cccc([N+](C)(C)C)c1
inactive: all assays above

FC(F)(F)c1ccccc1-n1ccnc1
inactive: all assays above

CNCCCN1c2ccccc2CCc2ccccc21
inactive: all assays above

COc1ccc2c(c1OC)C(=O)O[C@@H]2[C@H]1c2c(cc3c(c2OC)OCO3)CCN1C
inactive: all assays above

CN(C)CC[C@@H](c1ccc(Br)cc1)c1ccccn1
inactive: all assays above
